An excerpt weighted towards active compounds, which were near 6.5% of everything screened.
VACV Venus inh – inhibitors of vaccinia virus (Venus reporter); Vaccinia virus Venus reporter expression, fluorescence; Potency, µM (titrated, usually from 36.5 µM), hits mostly inhibitors; actives 0.46% (n = 330,000); AID 720580; calls by dose curve; tested in A549 cells; note: nearly all actives have a fitted effect of over 30% in size
LASV entry inh – blocks Lassa virus binding to or entry into cells; Lassa virus pseudotype entry inhibition, cell reporter; Potency, µM (series often up to 37.9 µM), usual class: inhibitors; actives 1.2% (n = 300,000); calls by dose curve; tested in HEK293 cells; note: nearly all actives have a fitted effect of over 50% in size
Marburg entry inh – Marburg virus entry inhibition; Marburg virus pseudotyped entry inhibition, cell reporter; Potency, µM (titrated, usually from 37.8 µM), usual class: inhibitors; actives 1.8% (n = 300,000); calls by dose curve; tested in HEK293 cells
VACV mCherry inh – inhibitors of vaccinia virus infection (mCherry reporter signal). Vaccinia virus mCherry reporter infection, fluorescence. Potency, µM (top dose mostly 36.5 µM), most hits filed as inhibitors. actives 0.63% (n = 310,000). AID 720579; calls by dose curve; tested in A549 cells; note: nearly all actives have a fitted effect of over 35% in size
FMDV antiviral – antivirals against foot and mouth disease virus | Potency, µM (top dose mostly 57.9 µM), usual class: inhibitors | actives 1.2% (n = 410,000) | FMDV antiviral cell-based qHTS; calls by dose curve; tested in HEK293T cells; note: read-out not given here; nearly all actives have a fitted effect of over 45% in size
HCMV inh – blocks human cytomegalovirus replication; actives 4.5% (n = 410,000); AID 1259415; activity change, negative = inhibition, % at 57.5 µM; HFF cells, HCMV-luciferase reporter, 72 h; hits give low values; in the data active = activity change below about -60%; inconclusive = no clear call, values can overlap the other calls; inactive = above about -39%
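Two compound doses tested in HFFs infected with HCMV-luciferase, MOI 1 PFU/cell, 72 h at 37C. Lysate luminescence read with OneGlo; data normalized against buffer-only and 10uM Salinomycin inhibitor controls.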
Of the large screens only hits and unclear results are named; the others gave an inactive call.

CN1CCN(S(=O)(=O)c2ccc(NC(=O)c3ccccc3F)cc2)CC1	none (no result: VACV Venus inh, LASV entry inh, Marburg entry inh, VACV mCherry inh)
COc1ccc(Cc2noc(CN3CCN(Cc4cccc(Cl)c4)CC3)n2)cc1OC	LASV entry inh inconclusive, Marburg entry inh inconclusive, FMDV antiviral inconclusive
C=C(C)C(=O)Nc1cccc(C2=NOC3(C2)C[C@@H](C(N)=O)N(C(=O)c2cc([N+](=O)[O-])cc([N+](=O)[O-])c2C)C3)c1 (some centres not stated)	none (no result: LASV entry inh, Marburg entry inh)
O=C(NCC(c1cccs1)S(=O)(=O)c1cccs1)c1c(F)cccc1F (configuration not stated)	none (no result: Marburg entry inh)
O=C(c1cc2ccccn2n1)N1CCN(c2cccc(C(F)(F)F)c2)CC1	FMDV antiviral inconclusive, HCMV inh -67.7 (no result: VACV Venus inh, VACV mCherry inh)
COc1ccc(S(=O)(=O)N2CCN(c3cc(-c4ccccc4)nc4ncnn34)CC2)cc1	LASV entry inh inconclusive, Marburg entry inh inconclusive, FMDV antiviral inconclusive, HCMV inh -73.5 (no result: VACV Venus inh, VACV mCherry inh)
Cc1[nH]c2ccc(Br)cc2c(=S)c1C/C=C/Cl	none (no result: VACV Venus inh, LASV entry inh, Marburg entry inh, VACV mCherry inh)
CN(C(=O)c1ccco1)c1nc(CC(=O)Nc2ccccc2)cs1	Marburg entry inh 17.8µM (no result: VACV mCherry inh)
Cc1cc(C)cc(-n2ncc3c2CCCC3NC(=O)c2cc(C)n(C)n2)c1 (configuration not stated)	none (no result: VACV Venus inh, LASV entry inh, Marburg entry inh, VACV mCherry inh)
CCOc1ccc(-c2cc(C(=O)NCCCn3ccnc3)c3ccccc3n2)cc1	none (no result: VACV Venus inh, LASV entry inh, Marburg entry inh, VACV mCherry inh)
CCc1cccc(CC)c1NC(=S)NC(C)c1ccccc1 (configuration not stated)	HCMV inh -72
CC(C)(C)c1ccc(Cn2nnc3c(=O)[nH]c(C4CCN(C(=O)Cc5cccs5)CC4)nc32)cc1	LASV entry inh inconclusive, Marburg entry inh 8.2µM, FMDV antiviral inconclusive, HCMV inh inconclusive (no result: VACV Venus inh, VACV mCherry inh)
O=C(CSCc1cccc(Cl)c1)Nc1ccccc1-c1ccccc1	Marburg entry inh inconclusive, HCMV inh -63
NC(=O)[C@H]1CC2(CC(c3cccc(NC(=O)COc4ccc(Cl)cc4)c3)=NO2)CN1C(=O)c1ccc(Cl)cc1 (some centres not stated)	VACV Venus inh 11µM, VACV mCherry inh 11µM, HCMV inh inconclusive (no result: LASV entry inh, Marburg entry inh)
Cc1ccc2nc(C)c3c(c2c1)OC(C(C)(Cl)Br)C3 (configuration not stated)	LASV entry inh inconclusive, FMDV antiviral inconclusive
CC(C)C[C@@H](COc1ccccc1)N1CCN(Cc2ccccc2)CCC1=O	HCMV inh -102 (no result: LASV entry inh, Marburg entry inh)
Cc1ccccc1NC(=O)C1CCN(c2cc(-c3ccccc3)nc3ncnn23)CC1	VACV Venus inh inconclusive, LASV entry inh inconclusive, Marburg entry inh inconclusive, FMDV antiviral 35.5µM, HCMV inh inconclusive (no result: VACV mCherry inh)
CCOc1ccc(N/C=C/C(=O)c2ccccc2)c([N+](=O)[O-])c1	LASV entry inh 1.12µM, Marburg entry inh inconclusive
O=S(=O)(/C=C/c1ccccc1)N1CCC(n2c(C3CCCO3)nc3cccnc32)CC1 (configuration not stated)	none (no result: LASV entry inh, Marburg entry inh, HCMV inh)
O=C(c1ccc(S(=O)(=O)NCC2CCCO2)cc1)N1CCN(c2ccccc2F)CC1 (configuration not stated)	none (no result: VACV Venus inh, LASV entry inh, Marburg entry inh, VACV mCherry inh)
CCOC(=O)c1sc(NC(=S)NC(=O)c2ccccc2)c(C(=O)OCC)c1C	none
CN(N=O)c1cc(O)ccc1O	LASV entry inh 16µM, Marburg entry inh inconclusive (no result: VACV Venus inh, VACV mCherry inh, FMDV antiviral, HCMV inh)
CC(=O)c1cccc(S(=O)(=O)N2CCN(CCOc3ccccc3)CC2)c1	FMDV antiviral inconclusive, HCMV inh -61 (no result: VACV Venus inh, LASV entry inh, Marburg entry inh, VACV mCherry inh)
N/N=C(/C(=O)N1CCN(c2ccccn2)CC1)c1ccccc1I	none (no result: VACV Venus inh, LASV entry inh, Marburg entry inh, VACV mCherry inh, FMDV antiviral)
CCc1ccc(OCCNC(=O)c2ccccc2SCc2ccccc2)cc1	LASV entry inh inconclusive, Marburg entry inh inconclusive, VACV mCherry inh inconclusive, FMDV antiviral inconclusive, HCMV inh -88
Cn1c(=O)n(CC(=O)OCc2ccccc2)c(=O)c2c1nc1n2CCCN1C1CCCCC1	LASV entry inh inconclusive, Marburg entry inh inconclusive, FMDV antiviral 28µM (no result: VACV mCherry inh)
Cc1ccc(-n2c(=O)c3oc4ccccc4c3n(CC(=O)Nc3ccccc3)c2=O)cc1C	LASV entry inh inconclusive, HCMV inh -66.5 (no result: Marburg entry inh)
CCN(CC)c1ccccc1/C=C/[n+]1ccc(CCCCI)c2ccccc21	none (no result: LASV entry inh, Marburg entry inh, FMDV antiviral, HCMV inh)
S=C(NCCSCc1c(Cl)cccc1Cl)Nc1ccccc1	Marburg entry inh inconclusive, HCMV inh inconclusive (no result: VACV Venus inh, VACV mCherry inh)
COc1ccc(CCC(=O)N/N=C/c2ccc3c(c2)OCO3)cc1	LASV entry inh 0.1µM

Assay outcomes as filed in PubChem.
